The record followed here is article PMC7862700, “An all-to-all approach to the identification of sequence-specific readers for epigenetic DNA modifications on cytosine”.

Holding throughout (test): DAPPL (digital affinity profiling via proximity ligation, sequencing); 10 mM Tris-HCl pH 7.5, 50 mM NaCl, 1 mM DTT, 4% glycerol, room temperature, 30 min; GST-TFs on glutathione beads, 16-mer random dsDNA library, 0.1% formaldehyde crosslink after washing; high values mean tight binding
Conditions in all cases: protein: recombinant; tags: N-terminal GST; dsDNA, one strand shown

Test [1] addresses T1, FLI1 (Homo sapiens, UniProt Q01543 1-452).
T1 sequence: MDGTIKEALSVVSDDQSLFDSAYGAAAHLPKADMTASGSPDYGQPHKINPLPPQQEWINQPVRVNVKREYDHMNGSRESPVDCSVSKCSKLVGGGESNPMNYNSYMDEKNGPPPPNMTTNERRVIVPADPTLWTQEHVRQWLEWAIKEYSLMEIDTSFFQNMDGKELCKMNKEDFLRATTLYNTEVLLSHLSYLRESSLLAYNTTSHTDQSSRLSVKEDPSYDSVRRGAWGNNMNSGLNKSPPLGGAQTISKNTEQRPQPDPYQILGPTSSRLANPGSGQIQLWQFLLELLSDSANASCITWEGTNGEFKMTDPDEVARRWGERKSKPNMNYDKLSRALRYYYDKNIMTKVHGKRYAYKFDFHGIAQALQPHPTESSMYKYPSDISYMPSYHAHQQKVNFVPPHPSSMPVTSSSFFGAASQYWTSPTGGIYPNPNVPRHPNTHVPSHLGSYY
In short, it runs like this: (§1)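 Binding signal is defined as a hexamer's read frequency for one factor over its frequency for the tag-only sample. To obtain reads, GST-fused human transcription factors were expressed in yeast, captured on glutathione beads, barcoded with DNA and pooled with that sample. Pools met 200 nmole of a 16-mer random double-stranded DNA library in Tris/NaCl/DTT/glycerol buffer for 30 min at room temperature before washing, 0.1% formaldehyde crosslinking, proximity ligation (BsaI/T4 ligase, 1 h, 37 °C), PCR and Illumina NextSeq500 sequencing.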

The target in test [2] is T2, ELK1 (Homo sapiens, UniProt P19419 1-428).
T2 sequence: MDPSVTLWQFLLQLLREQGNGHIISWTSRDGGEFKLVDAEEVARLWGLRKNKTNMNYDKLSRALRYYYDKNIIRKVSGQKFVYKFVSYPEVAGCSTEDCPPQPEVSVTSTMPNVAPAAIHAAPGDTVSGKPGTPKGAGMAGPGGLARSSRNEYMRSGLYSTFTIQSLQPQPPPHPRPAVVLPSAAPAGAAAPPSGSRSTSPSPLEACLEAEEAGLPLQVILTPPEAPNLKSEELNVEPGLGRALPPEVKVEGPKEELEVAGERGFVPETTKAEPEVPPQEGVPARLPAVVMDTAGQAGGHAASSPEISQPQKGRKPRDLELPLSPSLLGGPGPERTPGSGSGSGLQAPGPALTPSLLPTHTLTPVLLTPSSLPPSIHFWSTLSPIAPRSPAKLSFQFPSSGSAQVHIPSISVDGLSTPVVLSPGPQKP
In short, it runs like this:
as §1

For test [3], the target named is T3, GABPA (Homo sapiens, UniProt Q06546 1-454).
T3 sequence: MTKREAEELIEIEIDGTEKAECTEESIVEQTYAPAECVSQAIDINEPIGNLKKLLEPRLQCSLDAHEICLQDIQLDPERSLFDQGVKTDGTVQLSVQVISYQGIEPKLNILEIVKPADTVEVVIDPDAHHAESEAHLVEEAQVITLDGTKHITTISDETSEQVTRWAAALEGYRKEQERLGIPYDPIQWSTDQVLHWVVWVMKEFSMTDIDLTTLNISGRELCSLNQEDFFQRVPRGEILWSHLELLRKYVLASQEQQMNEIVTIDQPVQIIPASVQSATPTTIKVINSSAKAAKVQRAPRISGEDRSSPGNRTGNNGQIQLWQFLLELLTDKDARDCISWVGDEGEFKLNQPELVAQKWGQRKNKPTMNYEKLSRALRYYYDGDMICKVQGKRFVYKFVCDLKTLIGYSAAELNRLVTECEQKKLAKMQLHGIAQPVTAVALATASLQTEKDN
In a few lines: as §1

Test [4] addresses T4, ERG (Homo sapiens, UniProt P11308 1-479).
T4 sequence: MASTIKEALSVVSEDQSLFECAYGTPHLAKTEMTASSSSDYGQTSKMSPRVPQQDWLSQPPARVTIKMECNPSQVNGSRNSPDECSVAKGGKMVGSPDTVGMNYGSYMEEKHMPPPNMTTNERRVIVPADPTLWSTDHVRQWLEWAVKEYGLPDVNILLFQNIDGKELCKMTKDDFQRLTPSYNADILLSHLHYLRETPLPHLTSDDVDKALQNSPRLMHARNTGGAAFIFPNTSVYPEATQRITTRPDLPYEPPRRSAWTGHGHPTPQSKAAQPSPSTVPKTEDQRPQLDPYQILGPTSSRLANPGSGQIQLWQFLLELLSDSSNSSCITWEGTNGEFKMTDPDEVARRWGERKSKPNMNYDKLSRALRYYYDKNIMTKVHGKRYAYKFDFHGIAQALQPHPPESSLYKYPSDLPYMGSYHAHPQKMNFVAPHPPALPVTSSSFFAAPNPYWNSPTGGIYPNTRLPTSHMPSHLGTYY
In a few lines:
as §1

Test [5] addresses ELF1 (Homo sapiens, UniProt P32519 1-619). In short, it runs like this: as §1
The target in test [6] is T5, EHF (Homo sapiens, UniProt Q9NZC4 1-300).
T5 sequence: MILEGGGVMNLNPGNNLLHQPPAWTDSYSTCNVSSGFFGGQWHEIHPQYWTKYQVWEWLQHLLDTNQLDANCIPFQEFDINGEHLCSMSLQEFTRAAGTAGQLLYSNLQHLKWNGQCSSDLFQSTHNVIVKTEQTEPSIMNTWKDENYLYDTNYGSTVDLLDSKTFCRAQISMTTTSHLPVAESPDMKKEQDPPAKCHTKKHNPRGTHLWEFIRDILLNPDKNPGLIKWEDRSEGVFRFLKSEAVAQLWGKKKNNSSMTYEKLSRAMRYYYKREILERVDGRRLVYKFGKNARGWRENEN
In short, it runs like this:
as §1

In test [7] the target is SPI1 (Homo sapiens, UniProt P17947 1-270). In short, it runs like this:
as §1

The target in test [8] is SPIB (Homo sapiens, UniProt Q01892 1-262). In short, it runs like this: as §1
Sequence of SPIB (Q01892 whole entry): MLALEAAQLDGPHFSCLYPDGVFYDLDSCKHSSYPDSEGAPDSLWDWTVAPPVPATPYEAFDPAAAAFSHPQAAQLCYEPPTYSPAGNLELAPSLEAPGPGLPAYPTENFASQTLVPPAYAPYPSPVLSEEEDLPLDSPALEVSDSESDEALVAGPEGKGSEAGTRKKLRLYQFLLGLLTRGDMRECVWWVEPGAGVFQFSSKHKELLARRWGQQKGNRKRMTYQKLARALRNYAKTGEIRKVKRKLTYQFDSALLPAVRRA
Test [9] has as its target T6, ELK3 (Homo sapiens, UniProt P41970 1-407).
T6 sequence: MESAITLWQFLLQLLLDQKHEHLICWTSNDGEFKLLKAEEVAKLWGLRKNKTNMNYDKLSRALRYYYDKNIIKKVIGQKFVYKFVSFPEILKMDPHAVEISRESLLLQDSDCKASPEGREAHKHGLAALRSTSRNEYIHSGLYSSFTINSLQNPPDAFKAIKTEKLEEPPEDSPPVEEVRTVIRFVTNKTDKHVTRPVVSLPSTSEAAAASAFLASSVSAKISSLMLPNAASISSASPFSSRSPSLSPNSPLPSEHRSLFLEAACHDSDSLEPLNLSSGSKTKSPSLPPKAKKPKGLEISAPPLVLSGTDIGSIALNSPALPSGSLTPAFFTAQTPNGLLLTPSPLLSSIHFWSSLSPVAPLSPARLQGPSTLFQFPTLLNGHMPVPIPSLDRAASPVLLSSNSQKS
In a few lines: as §1

Test [10] has as its target SPI1 (Homo sapiens, UniProt P17947 1-270). In short, it runs like this: as §1
The source holds these as a separate data set.

Sequence of ELF1 (P32519 whole entry): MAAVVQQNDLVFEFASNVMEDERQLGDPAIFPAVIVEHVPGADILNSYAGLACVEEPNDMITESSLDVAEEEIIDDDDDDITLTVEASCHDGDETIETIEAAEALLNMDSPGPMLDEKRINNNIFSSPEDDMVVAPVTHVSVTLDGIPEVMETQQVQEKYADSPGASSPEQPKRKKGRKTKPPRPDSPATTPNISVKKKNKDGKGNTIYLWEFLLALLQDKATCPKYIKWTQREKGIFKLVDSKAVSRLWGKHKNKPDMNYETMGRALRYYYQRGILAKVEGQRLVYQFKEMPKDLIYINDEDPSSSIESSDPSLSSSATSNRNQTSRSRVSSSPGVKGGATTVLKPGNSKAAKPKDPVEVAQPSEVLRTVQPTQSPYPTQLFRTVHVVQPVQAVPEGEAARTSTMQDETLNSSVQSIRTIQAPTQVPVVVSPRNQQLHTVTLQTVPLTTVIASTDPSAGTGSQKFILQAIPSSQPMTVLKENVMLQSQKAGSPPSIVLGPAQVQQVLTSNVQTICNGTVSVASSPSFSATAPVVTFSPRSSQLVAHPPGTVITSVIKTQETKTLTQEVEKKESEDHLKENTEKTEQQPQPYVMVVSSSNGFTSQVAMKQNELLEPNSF

For the sequence TGGCCT, the binding signal in test [1] is 1.59 fold enrichment (6-mer frequency, TF over GST control); in [2], 1.37 fold enrichment (6-mer frequency, TF over GST control); in test [3], 1.51 fold enrichment (6-mer frequency, TF over GST control); in [4], 1.54 fold enrichment (6-mer frequency, TF over GST control); in [5], 1.48 fold enrichment (6-mer frequency, TF over GST control); in test [6] it was 1.5 fold enrichment (6-mer frequency, TF over GST control). The binding signal is 1.55 fold enrichment (6-mer frequency, TF over GST control) in test [7]; 1.48 fold enrichment (6-mer frequency, TF over GST control) in [8]; 1.29 fold enrichment (6-mer frequency, TF over GST control) in [9].
For TTCCAT, the binding signal was 1.38 fold enrichment (6-mer frequency, TF over GST control) in [1]; 1.29 fold enrichment (6-mer frequency, TF over GST control) in test [2]; 1.22 fold enrichment (6-mer frequency, TF over GST control) in test [3]; 1.25 fold enrichment (6-mer frequency, TF over GST control) in test [4]; 1.33 fold enrichment (6-mer frequency, TF over GST control) in [5]; 1.28 fold enrichment (6-mer frequency, TF over GST control) in [6]. For the same sequence, the binding signal in [7] was 1.34 fold enrichment (6-mer frequency, TF over GST control); in [8], 1.32 fold enrichment (6-mer frequency, TF over GST control); in test [9], 1.28 fold enrichment (6-mer frequency, TF over GST control).
For the sequence TACTTC, the binding signal in [1] was 3.38 fold enrichment (6-mer frequency, TF over GST control); in test [2] it was 3.79 fold enrichment (6-mer frequency, TF over GST control); in test [3], 3.25 fold enrichment (6-mer frequency, TF over GST control); in [4], 3.88 fold enrichment (6-mer frequency, TF over GST control); in [5], 3.54 fold enrichment (6-mer frequency, TF over GST control); in test [6], 3.7 fold enrichment (6-mer frequency, TF over GST control). Moreover, the binding signal in test [10] is 4.12 fold enrichment (6-mer frequency, TF over GST control); in [8], 3.33 fold enrichment (6-mer frequency, TF over GST control); in test [9] it was 4.29 fold enrichment (6-mer frequency, TF over GST control).
For AATATG, the binding signal in [1] was 1.12 fold enrichment (6-mer frequency, TF over GST control); in test [2], 1.13 fold enrichment (6-mer frequency, TF over GST control); in test [3], 1.15 fold enrichment (6-mer frequency, TF over GST control); in [4], 1.15 fold enrichment (6-mer frequency, TF over GST control); in test [5], 1.17 fold enrichment (6-mer frequency, TF over GST control); in test [6] it was 1.09 fold enrichment (6-mer frequency, TF over GST control). For the same sequence, the binding signal was 1.15 fold enrichment (6-mer frequency, TF over GST control) in [7]; 1.19 fold enrichment (6-mer frequency, TF over GST control) in [8]; 1.19 fold enrichment (6-mer frequency, TF over GST control) in test [9].
For TTAACT, the binding signal is 1.18 fold enrichment (6-mer frequency, TF over GST control) in [1]; 1.14 fold enrichment (6-mer frequency, TF over GST control) in [2]; 1.15 fold enrichment (6-mer frequency, TF over GST control) in [3]; 1.17 fold enrichment (6-mer frequency, TF over GST control) in test [4]; 1.27 fold enrichment (6-mer frequency, TF over GST control) in test [5]; 1.1 fold enrichment (6-mer frequency, TF over GST control) in test [6]. Moreover, the binding signal in [7] is 1.23 fold enrichment (6-mer frequency, TF over GST control); in test [8] it was 1.21 fold enrichment (6-mer frequency, TF over GST control); in test [9], 1.19 fold enrichment (6-mer frequency, TF over GST control).
Regarding GCCTTA, the binding signal is 1.15 fold enrichment (6-mer frequency, TF over GST control) in [1]; 1.21 fold enrichment (6-mer frequency, TF over GST control) in [2]; 1.26 fold enrichment (6-mer frequency, TF over GST control) in test [3]; 1.21 fold enrichment (6-mer frequency, TF over GST control) in test [4]; 1.17 fold enrichment (6-mer frequency, TF over GST control) in test [5]; 1.11 fold enrichment (6-mer frequency, TF over GST control) in test [6]. In addition, the binding signal is 1.13 fold enrichment (6-mer frequency, TF over GST control) in test [7]; 1.27 fold enrichment (6-mer frequency, TF over GST control) in test [8]; 1.15 fold enrichment (6-mer frequency, TF over GST control) in [9].
For the sequence TTCCGC, the binding signal was 3.03 fold enrichment (6-mer frequency, TF over GST control) in [1]; 3.07 fold enrichment (6-mer frequency, TF over GST control) in test [2]; 2.79 fold enrichment (6-mer frequency, TF over GST control) in test [3]; 3.22 fold enrichment (6-mer frequency, TF over GST control) in [4]; 2.85 fold enrichment (6-mer frequency, TF over GST control) in test [5]; 3.08 fold enrichment (6-mer frequency, TF over GST control) in [6]. In addition, the binding signal in test [10] was 4.75 fold enrichment (6-mer frequency, TF over GST control); in test [8] it was 3.15 fold enrichment (6-mer frequency, TF over GST control); in [9], 3.03 fold enrichment (6-mer frequency, TF over GST control).
